Measurements reported in PubChem BioAssay.
Values joined by “and” are separate entries in the source; they are usually repeats but may differ in a detail not shown here. Identical values can stand only once. Active and inactive are the calls of the source.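 Rule for the calls, unless noted: active = inhibition at or above 50% relative to wild type and mutant plate controls; inactive = inhibition below 50%.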

Key:
[1] = inhibitors of TNFa-induced NFkB p65 translocation, primary screen, imaging, HUVEC, MLSMR starter and 10KST1 sets (AID 438;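 active = inhibition above 20% together with a positive visual image hit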;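 note: compound added about 3h40 before a 20 min TNFalpha stimulation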;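 for inhibition: signal is the nuclear over cytoplasmic p65 intensity ratio per well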); settings: HUVEC TNFa-induced p65 nuclear translocation; cell count: measured here: nuclei count (cytotoxicity indicator), at 2.08 µM; inhibition: at 2 µM, stronger effect = higher value, 0% TNFa-plus-vehicle, 100% no-TNFa wells
[2] = inhibitors of mutant huntingtin aggregation, primary screen, imaging, exon1htt(103Q)mCFP cells, high-content imaging (AID 483;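 active = visual image review flags a hit and inhibition of aggregation exceeds 20%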;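 note: compound exposure lasted 3 days before fixation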;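 for nuclei count: percent of the per-plate median nuclei count of sample wells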); settings: exon1htt(103Q)mCFP cell line, aggregate imaging, at 2 µM; inhibition of aggregation: stronger effect = higher value; nuclei count: measured here: cell count, toxicity
[3] = inhibitors of E-selectin induction by TNFa, primary screen, imaging, HUVEC, immunofluorescence, MLSMR starter and 10KST1 sets (AID 487;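 active = visually confirmed hit in the image check and inhibition above 20%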;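 for inhibition: signal is fraction of cell area covered by stained E-selectin grains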;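 for nuclei count: 100% = median nuclei count of all wells on the same plate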); settings: HUVEC TNFalpha-induced E-selectin immunofluorescence imaging, at 2 µM; inhibition: stronger effect = higher value; nuclei count: measured here: cell number, toxicity
[4] = target: Voltage-gated potassium channel subunit beta-2 (Rattus norvegicus) (UniProt P62483); test: KvBeta enzyme negative modulators, primary screen, biochemical, NADPH fluorescence (AID 622;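 active = fluorescence slope higher than the sample average by over 3 SD, cut at about -0.22 in these data, passing the limit was not always enough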;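 note: slope of raw intensity against log time taken from 70 to 1610 s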); settings: recombinant KvBeta, 4-cyanobenzaldehyde reduction, at 10 µM, stronger effect = higher value
Voltage-gated potassium channel subunit beta-2 (Rattus norvegicus), sequence (P62483 whole entry, looked up): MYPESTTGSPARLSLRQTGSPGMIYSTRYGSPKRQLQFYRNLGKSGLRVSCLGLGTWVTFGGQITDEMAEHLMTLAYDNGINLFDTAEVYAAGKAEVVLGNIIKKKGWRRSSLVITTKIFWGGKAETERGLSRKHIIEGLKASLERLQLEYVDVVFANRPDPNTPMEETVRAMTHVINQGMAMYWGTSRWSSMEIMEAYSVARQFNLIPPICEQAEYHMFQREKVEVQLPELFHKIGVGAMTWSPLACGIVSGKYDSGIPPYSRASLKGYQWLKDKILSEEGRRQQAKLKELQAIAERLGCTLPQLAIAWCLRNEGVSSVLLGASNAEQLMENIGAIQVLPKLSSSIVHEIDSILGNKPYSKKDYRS

[5] = target: Voltage-gated potassium channel subunit beta-2 (Rattus norvegicus) (UniProt P62483); test: KvBeta positive modulators, primary screen, biochemical, NADPH fluorescence (AID 623;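 active = NADPH fluorescence slope more negative than the mean of all samples by about 3 SD, 99.7% confidence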;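 note: fluorescence intensity change per second fitted from 20 to 320 s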); settings: Recombinant KvBeta, NADPH fluorescence decrease slope, 10 min; at 10 µM; stronger effect = lower value
[6] = target: Muscarinic acetylcholine receptor M4 (Homo sapiens) (UniProt P08173); test: compounds altering M4/GIRK thallium flux, either direction, primary screen, M4 allosteric agonist project, cell-based, HEK293 M4/GIRK, BTC-AM (AID 625;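 active = fluorescence slope after compound addition differing from the mean of all tested samples at 99.7% confidence, mostly higher but some lower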;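 note: thallium influx through GIRK channels coupled to M4 in HEK293 cells with BTC-AM dye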); settings: at 10 µM, actives lie on both sides
Muscarinic acetylcholine receptor M4 (Homo sapiens), sequence (P08173 whole entry, looked up): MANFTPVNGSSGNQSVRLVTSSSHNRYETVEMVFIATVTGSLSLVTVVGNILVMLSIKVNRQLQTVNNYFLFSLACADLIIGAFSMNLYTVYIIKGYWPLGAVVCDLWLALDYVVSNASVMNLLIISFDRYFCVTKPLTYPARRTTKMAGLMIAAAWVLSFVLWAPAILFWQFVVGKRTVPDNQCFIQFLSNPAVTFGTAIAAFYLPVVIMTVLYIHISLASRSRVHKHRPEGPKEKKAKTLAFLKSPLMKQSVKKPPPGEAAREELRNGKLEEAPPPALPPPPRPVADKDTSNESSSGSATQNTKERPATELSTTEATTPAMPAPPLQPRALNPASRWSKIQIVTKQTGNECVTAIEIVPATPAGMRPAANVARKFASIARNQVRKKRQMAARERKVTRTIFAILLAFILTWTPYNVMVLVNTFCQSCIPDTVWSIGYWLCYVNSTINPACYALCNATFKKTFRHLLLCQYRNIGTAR

[7] = inhibitors of Sendai virus-induced IRF3 signaling, primary screen, TLR/RLR signaling modifier project, cell-based, Sendai virus stimulus, luciferase, 10K MLSCN set (AID 602276;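 active = inhibition at or above 50% at 10 µM; inactive = inhibition below 50%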;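 note: firefly luciferase from ISG56 promoter only with Renilla not read in this screen; 0% = Sendai virus plus DMSO and 100% = medium plus DMSO without virus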); settings: HEK293 RL24 IRF3 luciferase reporter, at 10 µM, stronger effect = higher value
[8] = inhibitors of poly I:C-induced TLR3 signaling, primary screen, cell-based, poly I:C stimulus, luciferase, 10K MLSCN set (AID 602277;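 active = inhibition of the reporter signal at or above 50%; inactive = inhibition below 50%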); settings: HEK293-TLR3 RL24 IRF3 luciferase reporter, at 10 µM, stronger effect = higher value
[9] = inhibitors of Chlamydomonas gravitaxis, primary screen, whole organism, Chlamydomonas reinhardtii, WT vs cilia-less mutant, absorbance, 96-well (AID 463189); settings: OD600 absorbance, 2 days, at 10 µM, stronger effect = higher value;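 note: 0% = wild type cc124 cells in DMSO and 100% = ciliumless bld1 mutant cells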

CCOC(=O)c1ccc(COC(=O)CCc2nc3ccccc3[nH]c2=O)o1
cell count [1]: 410 | inhibition [1]: 10.6% (inactive) | inhibition of aggregation [2]: -18.4% (inactive) | nuclei count [2]: 108% | nuclei count [3]: 147% | fluorescence slope [4]: -0.546 (inactive) | NADPH fluorescence slope [5]: 1.7e-05 (inactive) | fluorescence slope [6]: 0.00556 (inactive) | inhibition [7]: 15.9% (inactive) | inhibition [8]: 18.3% (inactive)

C[C@H](NC(=O)Nc1ccccc1F)C(=O)O
cell count [1]: 294 | inhibition [1]: -8.5% (inactive) | inhibition of aggregation [2]: 4.9% (inactive) | nuclei count [2]: 86% | inhibition [3]: -78.4% (inactive) | nuclei count [3]: 138% | fluorescence slope [4]: -0.602 (inactive) | NADPH fluorescence slope [5]: 5.1e-05 (inactive) | fluorescence slope [6]: 0.00462 (inactive) | inhibition [7]: 14.6% (inactive) | inhibition [8]: 24.2% (inactive)

COc1ccccc1CNS(=O)(=O)c1cccc(S(=O)(=O)N2CCOCC2)c1
cell count [1]: 676 | inhibition [1]: 25.1% (inactive) | inhibition of aggregation [2]: 7.8% (inactive) | nuclei count [2]: 116% | inhibition [3]: 19.5% (inactive) | nuclei count [3]: 117% | fluorescence slope [4]: -0.401 (inactive) | NADPH fluorescence slope [5]: 2.6e-05 (inactive) | fluorescence slope [6]: 0.00588 (inactive) | inhibition [7]: 10.7% (inactive) | inhibition [8]: 19.2% (inactive)

COc1ccc(C(=O)N(Cc2ccco2)C(C(=O)NC2CCCC2)c2ccc(O)cc2)cc1OC (centres undefined)
cell count [1]: 653 | inhibition [1]: -2.4% (inactive) | inhibition of aggregation [2]: -3.3% (inactive) | nuclei count [2]: 104% | inhibition [3]: 14.6% (inactive) | nuclei count [3]: 103% | fluorescence slope [4]: -0.54 (inactive) | NADPH fluorescence slope [5]: -4.9e-05 (inactive) | fluorescence slope [6]: 0.00452 (inactive) | inhibition [7]: 10.7% (inactive) | inhibition [8]: 12.6% (inactive)

O=C1NC(c2ccccc2)(C(F)(F)F)SC2=NCCCN12 (centres undefined)
cell count [1]: 429 | inhibition [1]: 4.8% (inactive) | inhibition of aggregation [2]: 12.3% (inactive) | nuclei count [2]: 106% | nuclei count [3]: 154% | fluorescence slope [4]: -0.482 (inactive) | NADPH fluorescence slope [5]: 4.2e-05 (inactive) | fluorescence slope [6]: 0.00455 (inactive) | inhibition [7]: -6.22% (inactive) | inhibition [8]: -13.6% (inactive)

Nc1ccc(S(=O)(=O)Nc2ccnn2-c2ccccc2)cc1
inhibition [9]: -0.772% (inactive)

NC(N)=[N+]1CCc2ccccc2C1
inhibition [9]: -2.7% (inactive)

CCOC(=O)Nc1ccc(NCc2ccc(F)cc2)nc1N
inhibition [9]: 3.93% (inactive)

CCCCCC(O)c1cccc(OCc2ccc3ccccc3n2)c1 (centres undefined)
inhibition [9]: 3.99% (inactive)

NC(Cc1ccc(Cl)cc1)C(=O)O (centres undefined)
inhibition [9]: -1.92% (inactive)

COc1cc(-c2ccc(=O)[nH]n2)ccc1OC(F)F
inhibition [9]: 8.84% (inactive)

C#CC(N)CCC(=O)O (centres undefined)
inhibition [9]: -0.038% (inactive)

CC1(C)C(=O)N(CCN2CCC(C(=O)c3ccc(F)cc3)CC2)c2ccccc21
inhibition [9]: 5.57% (inactive)

COc1ccc(CCNC[C@@H](O)c2ccc(O)cc2)cc1OC
inhibition [9]: -0.226% (inactive)

N[C@@H](COP(=O)(O)O)C(=O)O
inhibition [9]: 2.62% (inactive)

CCn1cc(C(=O)O)c(=O)c2cc(F)c(N3CCNC(C)C3)c(F)c21 (centres undefined)
inhibition [9]: 3.51% (inactive)

NC(N)=NC(=O)c1nc(Cl)c(N2CCCCCC2)nc1N
inhibition [9]: -1.07% (inactive)

Cn1c(=O)[nH]c2ncn(C)c2c1=O
inhibition [9]: -7.51% (inactive)

CCCCCN(CCCCC)C(=O)C(CCC(=O)O)NC(=O)c1ccc(Cl)c(Cl)c1 (centres undefined)
inhibition [9]: -0.994% (inactive)

Cc1ccc2c(c1)C(N1CCN(C)CC1)=Nc1cccnc1N2
inhibition [9]: 7.3% (inactive)

S=C(S)OC1CC2CC1C1CCCC21 (centres undefined)
inhibition [9]: 7.66% (inactive)

CN(CCOc1ccc(C[C@H](Nc2ccccc2C(=O)c2ccccc2)C(=O)O)cc1)c1ccccn1
inhibition [9]: 1.04% (inactive)

CC(C)NC[C@@H](O)c1ccc(O)c(O)c1
inhibition [9]: 3.12% (inactive)

CC(C)(C)[C@]1(O)CCN2C[C@H]3c4ccccc4CCc4cccc(c43)[C@@H]2C1
inhibition [9]: 3.49% (inactive) and -7.42% (inactive)

CC(O)C(O)[C@H]1CNc2nc(N)[nH]c(=O)c2N1 (some centres undefined)
inhibition [9]: 6.73% (inactive)

Cn1c(=O)c2[nH]c(C3CCCC3)nc2n(C)c1=O
inhibition [9]: -2.05% (inactive)
